Test results: the supplement of paper PMC6555819

Assays:
Assay in all cases: PBM binding z-score (relative to random genomic background probes); higher = stronger binding; sequences stand for … in GC…GCGATTGACAGCGTAGAATGAAGG
[1] = system: FXR:RXRa (NR concentration 270 nM, RXRa partner concentration 90 nM)
Procedure, shortened: (§1)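 Probes were double-stranded and carried 34-nt variable regions with direct-repeat seeds, single-nucleotide variants, half-site ablations and random human genomic background sequences, printed on custom Agilent 4×180K protein-binding microarrays. Arrays were incubated 1 h with ligand-free nuclear receptor dimers in PBS pH 7.4, 2% milk, 0.02% Triton X-100, 1 mM DTT, 0.2 mg/mL BSA and 0.4 mg/ml salmon testes DNA. Antibodies against each partner (one per run) detected binding, and scanned fluorescence was regression-normalized. Binding z-scores use the random background probes as reference.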

[2] = system: LXRa:RXRa (NR concentration 270 nM, RXRa partner concentration 90 nM)
Procedure, shortened: as §1

[3] = system: LXRa homodimer (NR concentration 270 nM)
Procedure, shortened: as §1

[4] = system: LXRb:RXRa (NR concentration 270 nM, RXRa partner concentration 90 nM)
Procedure, shortened: as §1

[5] = system: LXRb homodimer (NR concentration 270 nM)
Procedure, shortened: as §1

[6] = system: PPARa:RXRa (NR concentration 270 nM, RXRa partner concentration 90 nM)
Procedure, shortened: as §1

[7] = system: PPARg:RXRa (NR concentration 180 nM, RXRa partner concentration 90 nM)
Procedure, shortened: as §1

[8] = system: PPARg:RXRa 270nM:90nM, anti-RXR (NR concentration 270 nM, RXRa partner concentration 90 nM)
Procedure, shortened: as §1

[9] = system: PPARg:RXRa 30nM:10nM, anti-RXR (NR concentration 30 nM, RXRa partner concentration 10 nM)
Procedure, shortened: as §1

[10] = system: PPARg:RXRa 90nM:30nM, anti-RXR (NR concentration 90 nM, RXRa partner concentration 30 nM)
Procedure, shortened: as §1

[11] = system: PPARg:RXRa DBDmut IVT, anti-RXR (DBD mutation: RXRa K156A/R161A, NR concentration 270 nM, RXRa partner concentration 90 nM)
Procedure, shortened: as §1

[12] = system: PPARg:RXRa IVT, anti-PPARg (NR concentration 270 nM, RXRa partner concentration 90 nM)
Procedure, shortened: as §1

[13] = system: PPARg DBDmut:RXRa IVT, anti-PPARg (DBD mutation: PPARg1 K132A/R137A, NR concentration 270 nM, RXRa partner concentration 90 nM)
Procedure, shortened: as §1

[14] = system: PPARg DBDmut IVT, anti-PPARg (DBD mutation: PPARg1 K132A/R137A, NR concentration 270 nM)
Procedure, shortened: as §1

[15] = system: PPARg homodimer (NR concentration 180 nM)
Procedure, shortened: as §1

[16] = system: PXR:RXRa (NR concentration 270 nM, RXRa partner concentration 90 nM)
Procedure, shortened: as §1

[17] = system: PXR homodimer (NR concentration 270 nM)
Procedure, shortened: as §1

[18] = system: RARa:RXR (NR concentration 270 nM, RXRa partner concentration 90 nM)
Procedure, shortened: as §1

[19] = system: RARa homodimer (NR concentration 270 nM)
Procedure, shortened: as §1

[20] = system: RARb:RXRa (NR concentration 270 nM, RXRa partner concentration 90 nM)
Procedure, shortened: as §1

Sequence | PBM binding z-score [1] | PBM binding z-score [2] | PBM binding z-score [3] | PBM binding z-score [4] | PBM binding z-score [5] | PBM binding z-score [6] | PBM binding z-score [7] | PBM binding z-score [8] | PBM binding z-score [9] | PBM binding z-score [10] | PBM binding z-score [11] | PBM binding z-score [12] | PBM binding z-score [13] | PBM binding z-score [14] | PBM binding z-score [15] | PBM binding z-score [16] | PBM binding z-score [17] | PBM binding z-score [18] | PBM binding z-score [19] | PBM binding z-score [20]
TCTTGTAGATCAATAGAGGTTAAGACAGTGCGCT | 0.684 | 3.16 | 0.434 | 1.56 | 0.045 | 1.98 | 0.205 | 1.48 | 2.9 | 2.34 | 1.86 | 0.857 | 0.686 | 0.616 | 0.896 | 2.24 | 0.168 | 1.71 | 0.602 | 0.993
TCGAGTAGGTTACCAATGGGGCATTCAGCTTTCT | 0.0683 | 1.23 | -0.798 | 0.966 | -0.683 | 1.26 | 0.191 | 1.15 | 1.14 | 1.11 | 3.39 | 2.58 | -0.0498 | -0.456 | -0.375 | 0.171 | -0.622 | 0.273 | -0.0206 | 0.992
ACAGAGAGGTGAGTGAAGGTAACTCAGCTGGACG | 0.855 | 0.573 | -0.279 | 0.265 | 0.454 | 1.26 | 0.736 | 0.54 | -0.194 | 0.056 | 1.71 | 1.65 | 0.674 | -0.716 | 0.508 | 0.337 | 0.0847 | 0.565 | 0.175 | 1.48
ATCTCTAGGTAAGACTCAGTTCAGTGATGAACGC | 0.343 | 0.402 | 0.634 | 0.249 | 0.676 | 0.268 | 0.294 | 0.427 | 0.243 | 0.302 | 1.78 | 1.28 | 1.15 | 1.33 | 1.36 | 0.974 | 1.63 | 0.24 | 0.763 | 0.357
CGAACGAGCGCATGAGTTGATAGCAAATGCCGAT | -0.525 | -0.575 | -0.486 | -0.865 | -1.12 | -1.7 | 0.405 | -0.647 | -0.312 | -0.44 | -0.785 | -0.827 | -0.939 | -1.33 | -2.16 | -0.509 | -0.275 | -0.304 | -0.678 | -1.03
CCGACTGGGGCAAAGTTTACCATACTCAGTACGA | -0.248 | 0.0946 | -0.139 | 0.553 | -0.586 | 3.67 | 8.3 | 7.72 | 6.38 | 8.55 | 4.45 | 4.71 | -0.8 | -0.571 | 0.875 | 0.182 | 0.0528 | 0.465 | -0.24 | 1.41
CAAACTAGGTCAAAGTTCAAAGTCGAGCCAACCA | 7.56 | 6.56 | 5.94 | 5.99 | 2.08 | 7.43 | 13.3 | 10.7 | 12.3 | 12.8 | 8.26 | 8.92 | 2.7 | 3.37 | 3.22 | 6.38 | 5.12 | 7.88 | 1.43 | 5.27
ATCGAAAGGTCGTGAGGTGAGAATACAGAAAGGC | 5.69 | 4.09 | 0.3 | 3.37 | 0.293 | 5.61 | 4.61 | 4.58 | 1.99 | 3.09 | 0.36 | 2.7 | 1.67 | 0.86 | 1.7 | 3.16 | 0.322 | 4.19 | 0.587 | 4.13
CAAACTAGGTCAAGAGGTGAAAGTCCGCTTCCCG | 5.13 | 3.89 | 0.764 | 2.66 | 0.24 | 5.8 | 8.82 | 7.36 | 5.81 | 7.88 | 8.11 | 8.63 | 5.95 | 5.05 | 5.72 | 2.72 | 0.369 | 4.83 | 1.4 | 4.54
CCTACTGGGCCAATCAGAGGTCATTGATCATATG | 2.78 | 4.24 | 7.72 | 3.78 | 0.545 | 3.87 | 2.45 | 3.15 | 1.12 | 2.29 | 4.6 | 4.19 | 1.25 | 0.284 | 4.19 | 5.06 | 3.38 | 5.18 | 0.519 | 3.27
GATGCAGGGTCAGCTAGAGGCCAGAGTATGGAAA | 4.25 | 2.59 | -0.565 | 2.29 | -0.68 | 4.37 | 2.67 | 2.66 | 0.448 | 1.74 | 0.505 | 1.63 | -0.437 | -1.46 | 2.73 | 3.3 | -0.237 | 4.56 | 0.285 | 4.1
GTACAAAGGTGAATAGGTCGTTGATGAGTAGGCG | 2.27 | 2.19 | 0.326 | 1.78 | -0.0357 | 4.09 | 4.55 | 4.78 | 2.17 | 4.03 | 2.92 | 4.14 | 1.72 | 0.526 | 2.64 | 2.15 | 0.501 | 3.42 | 1.23 | 3.49
CTAGAAAGGTCGGTTGAGGTGAGTATACGGATAA | 3.11 | 1.64 | -0.0561 | 1.64 | -0.0428 | 2.6 | 0.509 | 1.1 | 0.117 | 0.585 | 0.237 | 1.18 | 0.0511 | 0.00122 | 1.34 | 3.37 | 0.245 | 2.6 | 0.889 | 3.03
TAGACAGGGTCAAAGGCCAGAGTACGAATGTCGA | 7.27 | 4.51 | -0.0175 | 3.89 | 0.611 | 5.99 | 7.49 | 6.93 | 4.3 | 6.42 | 0.674 | 3.81 | 1.39 | 0.376 | 1.55 | 4.13 | 0.121 | 5.65 | 0.0319 | 4.28
TAGCCTAGGTCAGATTGGGCCAGTATACGCTATA | 2.65 | 1.25 | -0.472 | 0.995 | -0.0361 | 1.43 | 0.564 | 0.735 | -0.437 | -0.114 | 0.821 | 1.47 | -0.745 | -0.0991 | 0.692 | 0.48 | -0.72 | 0.891 | -0.737 | 3.16
